Anthrax LF prot = blocks Bacillus anthracis lethal factor protease; multiplex microsphere protease cleavage assay, LF; inhibition, % at 10 µM; hit rate 0.12% among 360,000; also: plate controls were buffer without enzyme for full effect and enzyme alone for no effect
Bead autofluor = compound fluorescence in toxin protease inhibitor counterscreen; compound autofluorescence counterscreen, microsphere flow cytometry; active compounds read high; fluorescence intensity (concentration not given with the values); hit rate 3.1% among 360,000; AID 624483; in the data active = fluorescence intensity above about 16000; inconclusive = no clear call, values can overlap the other calls
GDH-TPI inh = GDH-TPI coupled enzyme inhibition counter-screen | GDH-TPI coupled enzyme counterscreen, NADH absorbance | inhibition, % at 4.8 µM | hit rate 1.2% among 360,000; in the data active = inhibition above about 30%;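 also: 0% = DMSO wells and 100% = wells lacking the enzyme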
Mtb FBA inh = Mtb fructose-bisphosphate aldolase inhibition | P9WQA3 | hit rate 2.3% among 360,000 | purified M. tuberculosis FBA, fluorescence read-out | inhibition, % at 1 µM | AID 588726; in the data active = inhibition above about 27%;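 also: 0% = vehicle and 100% = reference inhibitor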
Target sequence (P9WQA3 whole entry, looked up): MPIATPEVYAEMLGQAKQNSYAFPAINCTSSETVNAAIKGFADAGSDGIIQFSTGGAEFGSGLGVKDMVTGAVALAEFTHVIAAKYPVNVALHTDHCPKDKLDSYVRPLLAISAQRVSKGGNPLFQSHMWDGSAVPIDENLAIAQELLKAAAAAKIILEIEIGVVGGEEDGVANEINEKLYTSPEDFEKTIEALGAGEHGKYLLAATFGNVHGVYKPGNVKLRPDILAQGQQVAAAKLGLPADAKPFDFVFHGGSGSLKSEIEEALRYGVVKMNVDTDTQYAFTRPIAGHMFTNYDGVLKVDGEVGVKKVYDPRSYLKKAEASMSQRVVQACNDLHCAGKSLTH
BoNT A protease = BoNT A light chain protease inhibition; hit rate 0.17% among 360,000; multiplex microsphere protease substrate cleavage, flow cytometry; inhibition, % at 10 µM; also: plate controls were buffer without enzyme for full effect and enzyme alone for no effect
BoNT F protease = blocks Botulinum neurotoxin F light chain protease; Multiplex microsphere protease cleavage assay, flow cytometry; AID 588497; hit rate 0.22% among 360,000; inhibition, % at 10 µM; in the data active = inhibition above about 35%, passing the limit was not always enough; inconclusive = no clear call, values can overlap the other calls; also: plate controls were buffer without enzyme for full effect and enzyme alone for no effect
An asterisk follows results filed as active. Most compounds without a hit are left out; they make up all but 6.7% or so of the library. Rule as the data show it, unless noted: active = inhibition above about 30%; inconclusive = no clear call, values can overlap the other calls; inactive = below that.

For CCn1c(=O)c2cc(C(=O)N(C)c3ccc(OC)cc3OC)sc2c2ccccc21 the results were Anthrax LF prot 3, Bead autofluor 3227, GDH-TPI inh 49*, Mtb FBA inh 5, BoNT A protease 1 and BoNT F protease -6.
`Cc1cc2ccccc2n1CCNC(=O)c1ccc(S(=O)(=O)N2CCOCC2)cc1` gave Anthrax LF prot -100, Bead autofluor 1079, GDH-TPI inh 1, Mtb FBA inh -4, BoNT A protease 29 and BoNT F protease -128.
`CCCCCNC(=O)c1cc(S(=O)(=O)N2CCCCC2)ccc1F` gave Anthrax LF prot -3, Bead autofluor 23121*, GDH-TPI inh 2, Mtb FBA inh -2, BoNT A protease inconclusive and BoNT F protease 5.
Screening O=C1C(=O)N(c2ccc(O)cc2)C(c2ccccc2[N+](=O)[O-])/C1=C(\O)c1ccccc1 (stereo unspecified) returned Anthrax LF prot -2, Bead autofluor 4973, GDH-TPI inh 36*, Mtb FBA inh -5, BoNT A protease -1 and BoNT F protease -4.
For CCOc1cc(OCC)cc(C(=O)N2CCC[C@H]2C(=O)N2CCC[C@H]2C(=O)NCc2ccc(F)cc2F)c1 the results were Anthrax LF prot 0, Bead autofluor 5763, BoNT A protease 0 and BoNT F protease -2.
COC(=O)c1[nH]c(C)c(/C(O)=C2\C(=O)C(=O)N(CCN(C)C)C2c2cccc(OC)c2OC)c1C (stereo unspecified) was read as Anthrax LF prot -1, Bead autofluor 9911, GDH-TPI inh -6, Mtb FBA inh -2, BoNT A protease 0 and BoNT F protease 0.
For COc1ccc(-c2nc3n(c(=O)c2C#N)CCS3)cc1OC the results were Anthrax LF prot 1, Bead autofluor 3516, GDH-TPI inh 16, Mtb FBA inh 8, BoNT A protease 0 and BoNT F protease 1.
For COc1ccc(-n2cnnc2SCC(=O)N2CCN(c3ccccc3)CC2)cc1 the results were Anthrax LF prot -4, Bead autofluor 2457, GDH-TPI inh 4, Mtb FBA inh 1, BoNT A protease -1 and BoNT F protease 1.
For O=C(Nc1ccccc1F)NC1CCN(Cc2nnnn2Cc2ccc(F)cc2)CC1 the results were Anthrax LF prot 1, Bead autofluor 23538*, GDH-TPI inh 8, Mtb FBA inh 0, BoNT A protease 0 and BoNT F protease -2.
For Cc1ccc(NC(=S)NCc2ccccn2)cc1 the results were Anthrax LF prot -2, Bead autofluor 2791, GDH-TPI inh -4, Mtb FBA inh -1, BoNT A protease 0 and BoNT F protease 2.
CCOc1ccc(C(=O)N2CCCC(c3nc(-c4cccs4)no3)C2)cc1 (stereo unspecified) was read as Anthrax LF prot -5, Bead autofluor 4435, GDH-TPI inh -6, Mtb FBA inh -2, BoNT A protease -1 and BoNT F protease -3.
Screening CCCCn1nnnc1NCc1cc(OC)c(OC)cc1OC returned Anthrax LF prot 0, Bead autofluor 16650*, GDH-TPI inh 11, Mtb FBA inh -1, BoNT A protease 0 and BoNT F protease 0.
For CCOC(=O)c1c(C)[nH]c(C(=O)CN2CCOCC2)c1C the results were Anthrax LF prot -2, Bead autofluor 23350*, GDH-TPI inh 3, Mtb FBA inh -3, BoNT A protease 0 and BoNT F protease -2.
For NS(=O)(=O)c1cccc(NC(=O)CN2CCc3ccccc32)c1 the results were Anthrax LF prot -6, Bead autofluor 4906, GDH-TPI inh 18, Mtb FBA inh -1, BoNT A protease -1 and BoNT F protease -10.
Screening CC(C)(C)c1cc[n+](-c2[nH]c(=O)sc2/C=N/N=C(\[O-])c2cccnc2)cc1 returned Anthrax LF prot 0, Bead autofluor 5932, GDH-TPI inh 32*, Mtb FBA inh -3, BoNT A protease -1 and BoNT F protease -8.
N#C/C(=C/c1ccc(Br)o1)C(N)=O was read as Anthrax LF prot -10, Bead autofluor 5635, GDH-TPI inh 45*, Mtb FBA inh 0, BoNT A protease 1 and BoNT F protease 7.
For CC(=O)NC(Cc1cc(C)ccc1C)C(=O)N1CCN(C(=O)Nc2ccc(C(C)=O)cc2)CC1 (stereo unspecified) the results were Anthrax LF prot -4, Bead autofluor 17945*, GDH-TPI inh 12, Mtb FBA inh 0, BoNT A protease inconclusive and BoNT F protease -6.

Assay outcomes deposited in PubChem by several laboratories.
